# Records with an inconclusive call do not appear. Active and inactive are the calls of the source. Rule for the calls, unless noted: active = hit-call score of the fitted dose curve at least 0.9, where 1 is the maximum; inconclusive = response in the unintended direction; inactive = score below 0.9.
# How the values were obtained:
# [1] = molecular target: Cellular tumor antigen p53 (Homo sapiens) (UniProt P04637); assay: TOX21_p53_BLA_p2_ratio: Tox21 HCT-116 p53 Agonism Beta-lactamase Assay, Ratio, Phase 2 (AID 2283592)
# Chain of Cellular tumor antigen p53 (Homo sapiens) (P04637 whole entry, looked up): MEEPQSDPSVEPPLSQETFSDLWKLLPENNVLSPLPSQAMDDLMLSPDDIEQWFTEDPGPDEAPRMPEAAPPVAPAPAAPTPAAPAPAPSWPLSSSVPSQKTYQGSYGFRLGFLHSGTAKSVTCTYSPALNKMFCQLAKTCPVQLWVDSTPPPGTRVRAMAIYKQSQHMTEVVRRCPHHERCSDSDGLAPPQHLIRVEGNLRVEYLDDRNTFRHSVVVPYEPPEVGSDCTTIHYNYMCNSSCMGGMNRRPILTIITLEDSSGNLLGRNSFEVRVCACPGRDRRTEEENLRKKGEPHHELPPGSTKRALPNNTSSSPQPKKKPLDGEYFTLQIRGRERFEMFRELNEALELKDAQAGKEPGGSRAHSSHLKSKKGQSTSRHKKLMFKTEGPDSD
# Outline: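 Cleaved-to-uncleaved substrate ratio (460 vs 530 nm) measured in HCT116 cells with an inducible beta-lactamase reporter linked to p53 activity. Compounds incubated 16 h at 37C before 2 h room-temperature CCF4-AM loading.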
# [2] = TOX21_p53_BLA_p3_viability: Viability Assessment in the Tox21 HCT-116 p53 Agonism Beta-lactamase Assay, Phase 3 (AID 2283593);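 note: cells exposed to compound for 16 h before reading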
# Outline: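 HCT-116 cells (4000/well) rested 5 h at 37C, then got DMSO compounds by pin tool (217-fold dilution) for 16 h at 37C, 5% CO2. After the bla read, CellTiter-Glo was added and luminescence read at 30 min, room temperature.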
# [3] = molecular target: Cellular tumor antigen p53 (Homo sapiens) (UniProt P04637); assay: TOX21_p53_BLA_p3_ratio: Tox21 HCT-116 p53 Agonism Beta-lactamase Assay, Ratio, Phase 3 (AID 2283596)
# Outline: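 Cells were seeded at 4000/well, rested 5 h at 37C, then dosed with DMSO compound solutions (217-fold dilution) for 16 h. CCF4-AM substrate was loaded for 2 h at room temperature, and the 460/530 nm emission ratio was fitted for gain of signal versus DMSO.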
# [4] = molecular target: Cellular tumor antigen p53 (Homo sapiens) (UniProt P04637); assay: TOX21_p53_BLA_p5_ratio: Tox21 HCT-116 p53 Agonism Beta-lactamase Assay, Ratio, Phase 5 (AID 2283599)
# Outline: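 HCT-116 cells carrying a p53-inducible beta-lactamase reporter were seeded at 4000 cells/well and dosed after 5 h with compound in DMSO (217-fold dilution). After 16 h at 37C, CCF4-AM substrate was added for 2 h, and the 460/530 nm emission ratio was scored as gain-of-signal versus DMSO.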
# [5] = TOX21_p53_BLA_p5_viability: Viability Assessment in the Tox21 HCT-116 p53 Agonism Beta-lactamase Assay, Phase 5 (AID 2283600)
# Outline: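 Viability is taken from cellular ATP content, measured by luciferase luminescence in the same wells after the beta-lactamase ratio read. Cells are seeded at 4000 per well and exposed to DMSO-dissolved compounds, diluted 217-fold, for 16 h.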
# [6] = molecular target: Cellular tumor antigen p53 (Homo sapiens) (UniProt P04637); assay: TOX21_p53_BLA_p4_ratio: Tox21 HCT-116 p53 Agonism Beta-lactamase Assay, Ratio, Phase 4 (AID 2283601)
# Outline: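 HCT116 cells carrying an inducible beta-lactamase reporter were plated at 4000 cells/well, rested 5 h, then exposed to compounds in DMSO (217-fold dilution) for 16 h at 37C. CCF4-AM substrate was loaded 2 h at room temperature; 460/530 nm emission ratio scored gain-of-signal versus DMSO.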
# [7] = TOX21_p53_BLA_p4_viability: Viability Assessment in the Tox21 HCT-116 p53 Agonism Beta-lactamase Assay, Phase 4 (AID 2283597);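 note: hits lower the luminescence signal meaning cytotoxicity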
# Outline: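 Viability is taken as cellular ATP: after 16 h compound exposure of HCT116 cells and a 2 h room-temperature CCF4-AM substrate step, CellTiter-Glo reagent is added and luminescence is measured 30 min later.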
# [8] = molecular target: Thyroid hormone receptor alpha (Rattus norvegicus) + Thyroid hormone receptor beta (Rattus norvegicus) (UniProt P18113+P63059); assay: TOX21_TR_LUC_GH3_Agonist_Followup: Tox21 GH3 Thyroid Hormone Receptor Agonism Luciferase Follow-Up Assay (AID 2283939)
# Chain of Thyroid hormone receptor alpha (Rattus norvegicus) + Thyroid hormone receptor beta (Rattus norvegicus) (P63059 whole entry, looked up): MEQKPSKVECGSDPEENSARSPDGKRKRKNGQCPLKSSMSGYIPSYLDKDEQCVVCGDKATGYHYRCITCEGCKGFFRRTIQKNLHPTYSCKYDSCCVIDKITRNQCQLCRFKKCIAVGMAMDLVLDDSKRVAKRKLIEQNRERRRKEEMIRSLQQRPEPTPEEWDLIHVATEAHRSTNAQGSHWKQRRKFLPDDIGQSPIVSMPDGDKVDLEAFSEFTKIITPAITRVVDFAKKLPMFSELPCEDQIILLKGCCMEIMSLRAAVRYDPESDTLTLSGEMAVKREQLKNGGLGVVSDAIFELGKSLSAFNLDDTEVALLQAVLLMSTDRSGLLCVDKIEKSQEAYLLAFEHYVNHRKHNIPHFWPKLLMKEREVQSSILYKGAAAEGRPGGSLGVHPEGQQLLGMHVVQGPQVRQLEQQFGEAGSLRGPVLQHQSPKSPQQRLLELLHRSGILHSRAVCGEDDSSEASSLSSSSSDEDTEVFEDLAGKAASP
# Chain of Thyroid hormone receptor alpha (Rattus norvegicus) + Thyroid hormone receptor beta (Rattus norvegicus) (P18113 whole entry, looked up): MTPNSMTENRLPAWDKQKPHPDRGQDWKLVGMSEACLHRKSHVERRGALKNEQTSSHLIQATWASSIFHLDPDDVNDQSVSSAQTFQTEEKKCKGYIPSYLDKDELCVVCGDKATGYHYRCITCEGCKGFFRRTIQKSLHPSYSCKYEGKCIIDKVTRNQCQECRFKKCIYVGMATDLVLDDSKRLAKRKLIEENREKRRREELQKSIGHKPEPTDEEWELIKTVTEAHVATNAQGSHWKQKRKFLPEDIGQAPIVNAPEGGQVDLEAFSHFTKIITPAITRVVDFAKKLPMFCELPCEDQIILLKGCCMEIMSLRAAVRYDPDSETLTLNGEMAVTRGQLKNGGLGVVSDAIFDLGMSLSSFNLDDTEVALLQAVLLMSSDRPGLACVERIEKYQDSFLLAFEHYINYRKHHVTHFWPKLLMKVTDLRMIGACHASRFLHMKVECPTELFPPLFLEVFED
# Outline: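 Agonist-mode confirmatory run: 15 concentrations (5 nM to 92 uM final) on GH3 rat pituitary cells, 24 h at 37C/5% CO2, T3 as positive control. Luminescence read with ONE-Glo after 30 min.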
# THRA (gene 7067) = THRA (gene 7067) (UniProt P10827); assay: TOX21_TRA_COA_Agonist_Followup_ratio: Tox21 Thyroid Hormone Receptor alpha Agonism through Coactivator Recruitment Follow-Up Assay, Ratio (AID 2283948; active = hit-call score of the fitted dose curve at least 0.9, where 1 is the maximum; inactive = score below 0.9)
# Chain of THRA (gene 7067) (P10827 whole entry, looked up, the tested form may be a part): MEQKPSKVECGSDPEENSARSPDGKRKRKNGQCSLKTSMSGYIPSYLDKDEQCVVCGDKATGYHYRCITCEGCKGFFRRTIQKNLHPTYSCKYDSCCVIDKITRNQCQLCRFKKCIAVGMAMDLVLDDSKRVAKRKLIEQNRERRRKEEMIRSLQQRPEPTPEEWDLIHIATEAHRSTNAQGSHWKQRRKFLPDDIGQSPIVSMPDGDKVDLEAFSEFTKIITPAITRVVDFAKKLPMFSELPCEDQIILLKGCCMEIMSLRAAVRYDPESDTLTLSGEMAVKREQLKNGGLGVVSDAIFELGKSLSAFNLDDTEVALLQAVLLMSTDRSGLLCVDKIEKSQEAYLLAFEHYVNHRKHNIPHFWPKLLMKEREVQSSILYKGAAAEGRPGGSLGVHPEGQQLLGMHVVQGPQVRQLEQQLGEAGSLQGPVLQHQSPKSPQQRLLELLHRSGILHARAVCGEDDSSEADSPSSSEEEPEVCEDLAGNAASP
# Outline: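 First, compound was incubated with 2.5 nM GST-TRα LBD in 0.10% BSA. Next, 200 nM fluorescein-SRC-2 and 2 nM Tb-anti-GST antibody were added. Finally, the 520:495 nm ratio was normalized to DMSO and T3 controls.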
# THRB (gene 7068) [9] = molecular target: THRB (gene 7068) (UniProt P10828); assay: TOX21_TRB_BLA_Agonist_Followup_ratio: Tox21 Thyroid Hormone Receptor beta Agonism Beta-lactamase (BLA) Follow-Up Assay, Ratio (AID 2283954)
# Chain of THRB (gene 7068) (P10828 whole entry, looked up, the tested form may be a part): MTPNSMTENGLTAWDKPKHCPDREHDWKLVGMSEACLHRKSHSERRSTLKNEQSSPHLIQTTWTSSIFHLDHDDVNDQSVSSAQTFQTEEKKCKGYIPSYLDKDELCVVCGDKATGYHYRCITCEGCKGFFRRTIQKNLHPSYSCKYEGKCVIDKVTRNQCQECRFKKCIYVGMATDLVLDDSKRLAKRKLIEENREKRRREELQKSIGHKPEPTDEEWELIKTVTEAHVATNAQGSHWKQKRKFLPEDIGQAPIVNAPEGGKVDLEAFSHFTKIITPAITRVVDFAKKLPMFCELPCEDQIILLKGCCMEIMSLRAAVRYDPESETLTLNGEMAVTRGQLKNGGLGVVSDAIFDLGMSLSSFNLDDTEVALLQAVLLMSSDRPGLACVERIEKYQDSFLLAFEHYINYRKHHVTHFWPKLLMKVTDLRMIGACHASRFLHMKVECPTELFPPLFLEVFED
# Outline: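 Agonist mode: compounds (11-point, triplicate) incubated 18 h with HEK293T cells carrying GAL4-DBD/human TRβ-LBD and UAS-β-lactamase. Blue/green (460/530 nm) FRET ratio read after 2 h CCF4-AM loading; CellTiter-Glo viability run in the same plates.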
# THRB (gene 7068) [10] = molecular target: THRB (gene 7068) (UniProt P10828); assay: TOX21_TRB_COA_Agonist_Followup_ratio: Tox21 Thyroid Hormone Receptor beta Agonism through Coactivator Recruitment Follow-Up Assay, Ratio (AID 2283963; active = hit-call score of the fitted dose curve at least 0.9, where 1 is the maximum; inactive = score below 0.9)
# Outline: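 Signal is the 520/495 nm emission ratio (excitation 340 nm), scaled between DMSO-only wells as 0% and T3 wells as 100%. It reflects fluorescein-labeled SRC-2 peptide recruitment to GST-TRβ ligand-binding domain detected via terbium anti-GST antibody.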
# [11] = molecular target: Retinoic acid receptor RXR-alpha (Homo sapiens) (UniProt P19793); assay: TOX21_TR_RXR_BLA_Agonist_Followup_ratio: Tox21 Thyroid Hormone Receptor beta Retinoid X Receptor alpha (RXRa) Agonism Beta-lactamase (BLA) Follow-Up Assay, Ratio (AID 2283968)
# Chain of Retinoic acid receptor RXR-alpha (Homo sapiens) (P19793 whole entry, looked up): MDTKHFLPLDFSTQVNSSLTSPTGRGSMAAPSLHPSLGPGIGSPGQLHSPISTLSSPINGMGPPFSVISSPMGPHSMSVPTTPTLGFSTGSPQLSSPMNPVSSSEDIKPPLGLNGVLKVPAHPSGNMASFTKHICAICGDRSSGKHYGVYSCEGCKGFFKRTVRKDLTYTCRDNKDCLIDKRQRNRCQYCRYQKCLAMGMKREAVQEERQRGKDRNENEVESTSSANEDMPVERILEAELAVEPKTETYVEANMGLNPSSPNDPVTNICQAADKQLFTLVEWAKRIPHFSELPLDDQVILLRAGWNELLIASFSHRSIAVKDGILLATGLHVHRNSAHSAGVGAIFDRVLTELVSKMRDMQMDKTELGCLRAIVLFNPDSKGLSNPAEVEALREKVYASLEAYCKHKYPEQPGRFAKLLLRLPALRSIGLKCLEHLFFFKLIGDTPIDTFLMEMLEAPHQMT
# Outline: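 Agonism is scored as an increase in the 460:530 nm beta-lactamase substrate ratio over DMSO in RXRa-UAS-bla HEK293T cells exposed for 16 h to 11 compound concentrations.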
structure (smiles),measurement,setting,value
C=CC1CO1 (stereo not drawn),outcome,[1],inactive
same,outcome,[2],inactive
same,outcome,[3],inactive
same,outcome,[4],inactive
same,outcome,[5],inactive
same,outcome,[6],inactive
C=COCC(C)C,outcome,[1],inactive
same,outcome,[2],inactive
same,outcome,[3],inactive
same,outcome,[4],inactive
O=C(O)c1ccncc1,outcome,[1],inactive
same,outcome,[2],inactive
same,outcome,[3],inactive
same,outcome,[4],inactive
same,outcome,[5],inactive
same,outcome,[6],inactive
CC(=O)OCC1=C(C(=O)O)N2C(=O)[C@@H](NC(=O)Cc3cccs3)[C@H]2SC1,outcome,[1],inactive
same,outcome,[2],inactive
same,outcome,[3],inactive
same,outcome,[4],inactive
same,outcome,[5],inactive
same,outcome,[6],inactive
CCCCCCCCOCCC#N,outcome,[1],inactive
same,outcome,[2],inactive
same,outcome,[3],inactive
same,outcome,[4],inactive
same,outcome,[5],inactive
same,outcome,[6],inactive
Cc1cc(C(C)(C)C)cc(C)c1CC1=NCCN1,outcome,[1],inactive
same,outcome,[2],inactive
same,outcome,[3],inactive
same,outcome,[4],inactive
same,outcome,[5],inactive
same,outcome,[6],inactive
CO[Si](CCCNCCC[Si](OC)(OC)OC)(OC)OC,outcome,[1],inactive
same,outcome,[2],inactive
same,outcome,[3],inactive
same,outcome,[7],inactive
same,outcome,[5],inactive
same,outcome,[6],inactive
CCCCN(CCCC)CCCOC(=O)c1ccc(N)cc1,outcome,[1],inactive
same,outcome,[2],inactive
same,outcome,[3],inactive
same,outcome,[4],inactive
same,outcome,[5],inactive
same,outcome,[6],inactive
NCC(=O)O,outcome,[1],inactive
same,outcome,[2],inactive
same,outcome,[3],inactive
same,outcome,[4],inactive
same,outcome,[5],inactive
CC(C)=C1CC[C@@H](C)CC1=O,outcome,[1],inactive
same,outcome,[2],inactive
same,outcome,[3],inactive
same,outcome,[7],inactive
same,outcome,[6],inactive
O=Cc1ccccc1[N+](=O)[O-],AC50,[1],70.6 µM (active)
same,outcome,[2],inactive
same,outcome,[3],inactive
same,AC50,[4],68 µM (active)
same,outcome,[5],inactive
same,outcome,[6],inactive
CCN(CC)CCNC(=O)COc1ccc(Cl)cc1,outcome,[1],inactive
same,outcome,[2],inactive
same,outcome,[3],inactive
same,outcome,[7],inactive
same,outcome,[6],inactive
CC(=O)Oc1c(C)cc(OCC(O)CNC(C)C)c(C)c1C (stereo not drawn),outcome,[1],inactive
same,outcome,[2],inactive
same,outcome,[3],inactive
same,outcome,[7],inactive
same,outcome,[6],inactive
C[N+]12CCC(CC1)C(OC(=O)C(O)(c1ccccc1)c1ccccc1)C2 (stereo not drawn),outcome,[1],inactive
same,outcome,[2],inactive
same,outcome,[3],inactive
same,outcome,[7],inactive
same,outcome,[6],inactive
O=S(O)CO,outcome,[1],inactive
same,outcome,[2],inactive
same,outcome,[3],inactive
same,outcome,[7],inactive
same,outcome,[6],inactive
CCOc1cc(CC(=O)N[C@@H](CC(C)C)c2ccccc2N2CCCCC2)ccc1C(=O)O,outcome,[1],inactive
same,outcome,[2],inactive
same,outcome,[3],inactive
same,outcome,[7],inactive
same,outcome,[6],inactive
O=C1Nc2ccc([N+](=O)[O-])cc2C1=O,AC50,[1],74.4 µM (active)
same,outcome,[2],inactive
same,AC50,[3],85.2 µM (active)
same,AC50,[4],82.1 µM (active)
same,outcome,[5],inactive
same,AC50,[6],72.8 µM (active)
CC[C@H](C)[C@H](N)C(=O)O,outcome,[1],inactive
same,outcome,[2],inactive
same,outcome,[3],inactive
same,outcome,[4],inactive
CCCCC(O)c1ccccc1 (stereo not drawn),outcome,[1],inactive
same,AC50,[2],30.6 µM (active)
same,outcome,[3],inactive
same,outcome,[7],inactive
same,outcome,[5],inactive
same,outcome,[6],inactive
O=C(O)O,outcome,[1],inactive
same,outcome,[2],inactive
same,outcome,[3],inactive
same,outcome,[4],inactive
same,outcome,[5],inactive
same,outcome,[6],inactive
CC(CCc1ccc(O)cc1)NCCc1ccc(O)c(O)c1 (stereo not drawn),outcome,[1],inactive
same,outcome,[2],inactive
same,outcome,[3],inactive
same,outcome,[7],inactive
same,AC50,[6],43.6 µM (active)
O=C1C(O)=C(O)C(=O)C(O)=C1O,outcome,[1],inactive
same,outcome,[2],inactive
same,outcome,[3],inactive
same,outcome,[4],inactive
same,outcome,[5],inactive
COCC(C)OC(C)=O (stereo not drawn),outcome,[1],inactive
same,outcome,[2],inactive
same,outcome,[3],inactive
same,outcome,[4],inactive
same,outcome,[5],inactive
O=P(O)(O)OC(Cn1cncn1)(Cn1cncn1)c1ccc(F)cc1F,outcome,[1],inactive
same,outcome,[2],inactive
same,outcome,[3],inactive
same,outcome,[4],inactive
same,outcome,[5],inactive
CCCCC(CC)CN (stereo not drawn),outcome,[1],inactive
same,outcome,[2],inactive
same,outcome,[3],inactive
same,outcome,[7],inactive
same,outcome,[6],inactive
Clc1cc(Cl)cc(Cl)c1,outcome,[1],inactive
same,outcome,[2],inactive
same,outcome,[3],inactive
same,outcome,[7],inactive
same,outcome,[5],inactive
same,outcome,[6],inactive
N[C@H](CO)C(=O)O,outcome,[1],inactive
same,outcome,[2],inactive
same,outcome,[3],inactive
same,outcome,[4],inactive
same,outcome,[5],inactive
same,outcome,[6],inactive
CCc1cc(S(=O)(=O)O)c2cc(C(C)C)cccc1-2,outcome,[1],inactive
same,outcome,[2],inactive
same,outcome,[3],inactive
same,outcome,[4],inactive
same,outcome,[5],inactive
same,outcome,[6],inactive
NCC(=O)CCC(=O)O,outcome,[1],inactive
same,outcome,[2],inactive
same,outcome,[3],inactive
same,outcome,[4],inactive
same,outcome,[5],inactive
same,outcome,[6],inactive
same,AC50,[8],13.1 µM (active)
same,outcome,THRA (gene 7067),inactive
same,outcome,THRB (gene 7068) [9],inactive
same,outcome,THRB (gene 7068) [10],inactive
same,outcome,[11],inactive
C#C[C@]1(OC(C)=O)CC[C@H]2[C@@H]3CCC4=CC(=O)CC[C@@H]4[C@H]3CC[C@@]21C,outcome,[1],inactive
same,outcome,[2],inactive
same,outcome,[3],inactive
same,outcome,[4],inactive
same,outcome,[6],inactive

# From PubChem BioAssay (EPA / NIEHS)
